Assay outcomes deposited in PubChem BioAssay by The Scripps Research Institute Molecular Screening Center.
Only some compounds are listed: those with a hit (about 4.5% of all), similar ones and a draw of the others.
DAX1 inh-1 = DAX1 (NR0B1) inhibitors on StAR promoter, primary screen, cell-based, luminescence, SF-1 (NR5A1), full-length DAX-1. inhibition, % at 6.8 µM. HEK293T StAR-luciferase reporter, SF-1/DAX-1 repression relief. 370,000 tested, 1.1% active;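 active = inhibition above the mean over all tested compounds plus 3 SD, cut at about 3.6% in these data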;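 note: 0% = DAX-1 cells with DMSO and 100% = cells lacking DAX-1 with DMSO; higher inhibition means more luminescence from relief of DAX-1 repression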
hgDAF12 agonist = H. glycines DAF-12 receptor agonists, primary screen, cell-based, luminescence, HEK293, GAL4 fusion, UAS-luciferase | Nuclear hormone receptor DAF-12 (Heterodera glycines), GAL4 fusion | HEK293 GAL4-hgDAF12 UAS-luciferase reporter, agonist luminescence; normalized to butyrate control | AID 687014, 2013 | 370,000 tested, 1.8% active | activation, % at 6.8 µM;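 active = activation above a cutoff set at the mean of all screened compounds plus 3 SD, cut at about 10% in these data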;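 note: 0% = DMSO wells and 100% = sodium butyrate wells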
DAX1 inh-2 = DAX1 (NR0B1) inhibitors, primary screen, cell-based, HEK293, Gal4-DAX1, luciferase luminescence; Nuclear receptor subfamily 0 group B member 1 (Homo sapiens), P51843; HEK293 Gal4-DAX1 luciferase reporter; inhibition, % at 6.75 µM; 340,000 tested, 0.99% active; AID 504766, 2011;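 active = inhibition above the mean over all tested compounds plus 3 SD, cut at about 4.2% in these data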;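 note: 0% = DAX1-transfected cells with DMSO and 100% = empty-vector control cells with DMSO; inhibition shows as a rise in luminescence from relieved DAX1 repression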
Target sequence (P51843 207-470 limits assumed): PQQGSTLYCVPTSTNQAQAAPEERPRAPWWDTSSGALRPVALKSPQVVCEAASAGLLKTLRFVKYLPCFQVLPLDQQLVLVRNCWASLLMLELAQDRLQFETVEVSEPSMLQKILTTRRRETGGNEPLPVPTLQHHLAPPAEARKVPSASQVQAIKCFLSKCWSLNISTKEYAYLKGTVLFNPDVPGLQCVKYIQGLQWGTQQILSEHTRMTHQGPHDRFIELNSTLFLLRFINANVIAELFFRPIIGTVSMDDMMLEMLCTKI
ssDAF-12 act = S. stercoralis DAF-12 nuclear receptor activators, primary screen, cell-based, luminescence, HEK293, GRIP1 co-expression, lit1-tk-luc. HEK293 ssDAF-12/GRIP1 lit1-tk-luc reporter; % of 3 µM dafachronic acid response. activation, % at 6.8 µM. AID 652126, 2013. 370,000 tested, 1% active. Nuclear hormone receptor DAF-12 (Strongyloides stercoralis);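 active = activation above the mean over all tested compounds plus 3 SD, cut at about 0.9% in these data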;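 note: 0% = DMSO-only wells and 100% = 3 µM delta7-dafachronic acid wells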
GAA850 FXN act = FXN promoter activators, primary screen, cell-based, luciferase luminescence, HEK293 lucGAA850. HEK293 lucGAA850 FXN promoter luciferase reporter, 24 h; percent of 10 µM SAHA response. 360,000 tested, 0.56% active. activation, % at 6 µM;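 active = activation above the average of all compounds screened plus 3 SD, cutoff fixed separately per campaign, cut at about 7.5% in these data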;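 note: 0% = DMSO wells and 100% = 10 µM SAHA wells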
hcDAF-12 act = H. contortus DAF-12 nuclear receptor activators, primary screen, cell-based, luminescence, HEK293, lit1-tk-luc reporter; HEK293 hcDAF-12 lit1-tk-luc reporter; 0% DMSO, 100% Δ7-dafachronic acid; 370,000 tested, 1.4% active; AID 652067, 2013; activation, % at 6.8 µM;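 active = activation above the mean of all tested compounds plus 3 SD, cut at about 5.5% in these data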;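 note: 100% = response to 3 µM Δ7-dafachronic acid high control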
* = called active by the depositor.

`O=C1C2CCCN2C(c2ccc(F)cc2)N1c1cccc(Cl)c1` (stereo not drawn) gave DAX1 inh-1 1, hgDAF12 agonist 3, DAX1 inh-2 3, ssDAF-12 act -1, GAA850 FXN act 0 and hcDAF-12 act 6.4*.
Cc1ccccc1CN1CCCCC(NC(=O)c2ccc(-c3ccccc3)cc2)C1=O (stereo not drawn) was read as DAX1 inh-1 -4, hgDAF12 agonist -1, ssDAF-12 act -2 and hcDAF-12 act -6.
For CCC1CCCCN1C(=O)CSc1nnc(-c2ccco2)o1 (stereo not drawn) the results were DAX1 inh-1 2, hgDAF12 agonist 7, DAX1 inh-2 2, ssDAF-12 act 1.0*, GAA850 FXN act 5 and hcDAF-12 act 4.
For CCN=C1NC(CCc2ccccc2)C(C(=O)OC)=C(C)N1Cc1ccccc1C(F)(F)F (stereo not drawn) the results were DAX1 inh-1 -1, hgDAF12 agonist -1, ssDAF-12 act -1 and hcDAF-12 act -1.
For Nc1ccc(S(=O)(=O)N2CCCC2)cc1 the results were DAX1 inh-1 1, hgDAF12 agonist 1, DAX1 inh-2 6.0*, ssDAF-12 act -2, GAA850 FXN act -1 and hcDAF-12 act 1.
CC1=CC(C)(C)N=C(NC#N)N1 was read as DAX1 inh-1 0, hgDAF12 agonist 0, DAX1 inh-2 3, ssDAF-12 act 1.0*, GAA850 FXN act 0 and hcDAF-12 act -1.
`CCCC[C@H]1C2CC(OC(=O)NCCCc3ccccc3)C(C2)[C@H]2CCCCN21` (stereo partly drawn) gave DAX1 inh-1 0, hgDAF12 agonist 3, ssDAF-12 act -1 and hcDAF-12 act 0.
COc1ccc(C(=O)N/C(N)=N/c2nc3ccccc3o2)cc1 was read as DAX1 inh-1 -1, hgDAF12 agonist 1, DAX1 inh-2 -1, ssDAF-12 act -1, GAA850 FXN act 1 and hcDAF-12 act -2.
For COc1ccc2nc(NC(=O)CS(=O)(=O)c3ccc(C)cc3)sc2c1 the results were DAX1 inh-1 0, hgDAF12 agonist -1, DAX1 inh-2 0, ssDAF-12 act -1, GAA850 FXN act 0 and hcDAF-12 act -3.
`C=CCOC(=O)N[C@@H](c1cccc(OC)c1)[C@@H](C)/C=C/CC(=O)O` gave DAX1 inh-1 0, hgDAF12 agonist -3, ssDAF-12 act -1 and hcDAF-12 act 0.
`CCN(C)c1nc(C)nc2c1nnn2Cc1ccccc1` gave DAX1 inh-1 1, hgDAF12 agonist 0, ssDAF-12 act -1 and hcDAF-12 act -1.
`Clc1cccc(-c2nc3c4ccccc4ccn3c2CC2CCCCC2)c1` gave DAX1 inh-1 2, hgDAF12 agonist 3, ssDAF-12 act 1.1* and hcDAF-12 act 4.
For CCCCOc1ccc2c(c1)C(=O)c1cc(O)ccc1-2 the results were DAX1 inh-1 2, hgDAF12 agonist 11*, DAX1 inh-2 1, ssDAF-12 act -1, GAA850 FXN act 7 and hcDAF-12 act 1.
Screening COc1cccc(C(=O)Nc2ccc(C(=O)O)cc2)c1 returned DAX1 inh-1 -1, hgDAF12 agonist 0, DAX1 inh-2 0, ssDAF-12 act -1, GAA850 FXN act 1 and hcDAF-12 act -2.
Cc1cc[n+](CC(=O)Nc2nc3ccccc3s2)cc1 was read as DAX1 inh-1 0, hgDAF12 agonist 4, DAX1 inh-2 1, ssDAF-12 act 1.9*, GAA850 FXN act 3 and hcDAF-12 act 1.
Screening CCOc1ccc2c(c1)ncn2Cc1ccccc1 returned DAX1 inh-1 1, hgDAF12 agonist 0, DAX1 inh-2 4.7*, ssDAF-12 act -1, GAA850 FXN act 1 and hcDAF-12 act 0.
Screening CCN(Cc1cc(=O)[nH]c2ccccc12)C(=O)C(C)C returned DAX1 inh-1 0, hgDAF12 agonist 0, DAX1 inh-2 1, ssDAF-12 act 0.9*, GAA850 FXN act -1 and hcDAF-12 act 5.
`CN(Cc1ccc(C(C)(C)C)cc1)C(=O)C1CCN(C(=O)Nc2ccccc2)CC1` gave DAX1 inh-1 -2, hgDAF12 agonist -3, DAX1 inh-2 7.6*, ssDAF-12 act -1, GAA850 FXN act 0 and hcDAF-12 act -3.
C#CCOCCOCCOCCNc1nc(N2CCOCC2)nc(N2CCN(C(=O)[C@H](CCC(=O)O)n3cc(C(N)CC(C)C)nn3)CC2)n1 (stereo partly drawn) was read as hgDAF12 agonist 7, ssDAF-12 act 0 and hcDAF-12 act 2.
`CCCCCCN1CCS(=O)(=O)N(Cc2ccc(C)cc2)C(C(=O)OC)C1` (stereo not drawn) gave DAX1 inh-1 -1, hgDAF12 agonist -4, ssDAF-12 act -1 and hcDAF-12 act -2.
Screening COc1ccc(C(=O)Nc2ccccn2)cc1 returned DAX1 inh-1 0, hgDAF12 agonist 0, DAX1 inh-2 0, ssDAF-12 act -1, GAA850 FXN act 0 and hcDAF-12 act -1.
`O=C(CSc1nnc(-c2ccncc2)n1Cc1ccco1)Nc1ccccc1F` gave DAX1 inh-1 -1, hgDAF12 agonist -2, DAX1 inh-2 6.2*, ssDAF-12 act -2, GAA850 FXN act 1 and hcDAF-12 act -2.
For CC(CN1CCN(Cc2ccccc2)CC1)c1ccccc1 (stereo not drawn) the results were DAX1 inh-1 0, hgDAF12 agonist 1, DAX1 inh-2 1, ssDAF-12 act -1, GAA850 FXN act 0 and hcDAF-12 act -1.
For Cc1sc2ncnc(OCC(=O)N3CCN(C(=O)c4ccco4)CC3)c2c1C the results were DAX1 inh-1 -1, hgDAF12 agonist 2, DAX1 inh-2 5.7*, ssDAF-12 act -1, GAA850 FXN act 3 and hcDAF-12 act -1.
Fc1ccc(Cn2ccc3ccc(-c4ccc5ccn(Cc6ccc(F)cc6F)c5c4)cc32)c(F)c1 was read as DAX1 inh-1 0, hgDAF12 agonist 2, ssDAF-12 act -1 and hcDAF-12 act 1.
Screening O=C(NNC(=O)c1ccncc1)NC1CCCCC1 returned DAX1 inh-1 0, hgDAF12 agonist 1, DAX1 inh-2 4.8*, ssDAF-12 act -2, GAA850 FXN act 1 and hcDAF-12 act -1.
`COCCN(C(=S)Nc1ccccc1C)C(C)c1ccco1` (stereo not drawn) gave DAX1 inh-1 0, hgDAF12 agonist -2, DAX1 inh-2 2, ssDAF-12 act 0, GAA850 FXN act -1 and hcDAF-12 act -1.
